Screening data (PubChem)
Only some compounds are listed: those with a hit (about 0.74% of all), similar ones and a draw of the others.
DTT redox prof: compounds producing H2O2 with reducing agent – biochemical, NIH compound library profiling, artefact control for MLSCN library redox annotation, primary screen; DTT-dependent redox cycling H2O2, phenol red/HRP absorbance; 100% = 100 µM peroxide control, 0% = buffer; activation, % at 10 µM; 0.03% of 200,000 active; AID 878;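 active = activation of at least 50% relative to the plate's high and low controls in the primary single-dose screen; inactive = activation below 50%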;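 also: compound incubated with DTT at 0.8 mM final as the reducing agent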
LYPLA1 counter: blocks human lysophospholipase 1, a PME1 counter-screen | O75608 | recombinant LYPLA1, FP-Rh probe fluorescence polarization | inhibition, % at 5.9 µM | 0.16% of 320,000 active | AID 2174;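 active = inhibition above the mean of all tested compounds plus 3 SD, set per campaign, cut at about 14% in these data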;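 also: inhibitors block serine hydrolase probe labeling of LYPLA1 so polarization falls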
Target sequence (O75608 whole entry, looked up): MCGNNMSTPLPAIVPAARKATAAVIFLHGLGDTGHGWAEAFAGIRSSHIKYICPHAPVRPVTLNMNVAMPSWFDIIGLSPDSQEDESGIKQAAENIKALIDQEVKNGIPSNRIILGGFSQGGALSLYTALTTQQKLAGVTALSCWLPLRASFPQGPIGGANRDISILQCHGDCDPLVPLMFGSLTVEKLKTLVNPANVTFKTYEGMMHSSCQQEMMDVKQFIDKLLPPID
p97 ATPase inh: human p97 ATPase inhibition | recombinant p97 ATPase, Kinase-Glo ATP luminescence, 3 h | inhibition, % at 8 µM | 0.42% of 220,000 active; in the data active = inhibition above about 15%
LYPLA2 counter: LYPLA2 (human) inhibition in PME1 counter-screen | recombinant LYPLA2, FP-Rh probe fluorescence polarization | inhibition, % at 5.9 µM | 0.38% of 320,000 active | O95372;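 active = inhibition above the screen-wide mean plus 3 SD, limit set per campaign, cut at about 26% in these data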
Target sequence (O95372 whole entry, looked up): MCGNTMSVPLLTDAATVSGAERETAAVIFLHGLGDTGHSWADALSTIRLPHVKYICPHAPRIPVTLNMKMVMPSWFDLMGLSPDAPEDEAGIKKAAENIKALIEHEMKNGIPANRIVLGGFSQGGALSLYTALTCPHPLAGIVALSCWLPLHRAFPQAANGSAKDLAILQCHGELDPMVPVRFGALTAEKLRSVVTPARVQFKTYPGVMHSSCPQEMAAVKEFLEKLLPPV
LYPLA2 confirm: counter-screen for PME1 inhibitors: confirmation of human LYPLA2 inhibitors | inhibition, % at 5.9 µM | 72% of 1,100 active | AID 2232 | recombinant LYPLA2, FP-Rh probe fluorescence polarization | shares compounds with LYPLA2 counter;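 active = mean inhibition across replicates above the hit cutoff set in the primary screen, cut at about 26% in these data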;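 also: blocked labeling of the enzyme by serine hydrolase FP-Rh probe lowers polarization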
LYPLA2 ABPP: inhibitors of human LYPLA2 | shares compounds with LYPLA2 counter | rhLYPLA2 in mouse brain proteome, gel ABPP FP-Rh | inhibition, % at 20 µM | 30% of 150 active;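 active = inhibition of LYPLA2 enzyme probe labeling above about 50%, limit read from the data; inactive = inhibition below that limit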;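 also: loss of FP-Rh probe labeling of the LYPLA2 gel band measured as band density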
Of the large screens only hits and unclear results are named; the others gave an inactive call (follow-up assays come after a bar, where shown).

CCN1CCC2(CC1)Oc1c(OC)cccc1C1CC(c3cccnc3)=NN12 (centres undefined)	none (no result: DTT redox prof)
CCCNC(=O)c1ccc(N2CCC3(CC2)CC(c2ccccc2)=NO3)c([N+](=O)[O-])c1	LYPLA2 counter 28.0 (no result: DTT redox prof, p97 ATPase inh) | LYPLA2 confirm inactive
CC(Sc1ccc([N+](=O)[O-])cn1)C(=O)Nc1nccs1 (centres undefined)	none (no result: DTT redox prof, p97 ATPase inh)
C/C(=N\OC(=O)c1ccccc1)c1cc(-c2ccc(Cl)cc2)no1	none
Cc1cc2c(NC(=O)Nc3ccc(C(C)(C)C)cc3)cccc2nn1	none (no result: DTT redox prof)
CC(C)(C)c1ccc(C(=O)N2CCC(C(=O)NCc3ccncc3)CC2)cc1	LYPLA2 counter 33.6 | LYPLA2 confirm 40.7
O=C(CCC(=O)Nc1ccccc1)N/N=C/c1cccnc1	none (no result: DTT redox prof, p97 ATPase inh)
O=C(N/C=C\c1ccccc1)NCc1ccc(Cl)cc1	none
CCCCOC(=O)c1ccc(NC(=O)C(=O)NCc2ccncc2)cc1	LYPLA2 counter 35 | LYPLA2 confirm 31
O=C(c1ccc(N2CCN(C(=O)c3ccc(F)c(F)c3)CC2)cc1)c1cccc(F)c1	LYPLA2 counter 32.1 (no result: DTT redox prof, p97 ATPase inh) | LYPLA2 confirm 33.2
CC(C)(C)c1ccc(C(=O)N2CCC(NC(=O)c3ccccc3)CC2)cc1	LYPLA2 counter 38.6 (no result: DTT redox prof, p97 ATPase inh) | LYPLA2 confirm 37.2
O=C(CN1C(=O)NC2(CCCC2)C1=O)Nc1ccc(S(=O)(=O)N2CCOCC2)cc1	LYPLA2 counter 30 | LYPLA2 confirm inactive
Cc1ccccc1-c1nc(CS(=O)CC(=O)NC(C)CCc2ccccc2)c(C)o1 (centres undefined)	none (no result: DTT redox prof, p97 ATPase inh)
COc1ccc(N2CCN(C(=O)Cn3cnc4c3c(=O)n(C)c(=O)n4C)CC2)cc1	none
O=C1c2ccc(Oc3ccc([N+](=O)[O-])cc3)cc2C(=O)N1CCO	none (no result: DTT redox prof, p97 ATPase inh)
O=C(NNc1ccccc1[N+](=O)[O-])Nc1ccc(Cl)c(Cl)c1	LYPLA2 counter 49.0 (no result: DTT redox prof) | LYPLA2 confirm 43.8
Cc1cc(=O)oc2c(C)c(OCC(=O)N3CCN(c4cccc(Cl)c4)CC3)ccc12	LYPLA2 counter 30.3 (no result: DTT redox prof, p97 ATPase inh) | LYPLA2 confirm 33.7
COc1ccccc1CNc1ccc([N+](=O)[O-])cc1C	none
Cn1c(=O)c2c(ncn2CC(=O)N2CCN(c3ccc([N+](=O)[O-])cc3)CC2)n(C)c1=O	LYPLA2 counter 40 (no result: DTT redox prof) | LYPLA2 confirm 43
Cc1ccc(C(=O)O)cc1NC(=S)NC(=O)c1ccc(COc2ccccc2)cc1	LYPLA2 counter 46 (no result: DTT redox prof, p97 ATPase inh) | LYPLA2 confirm 51 | LYPLA2 ABPP inactive
COC(=O)c1sc2nc(-c3ccco3)ccc2c1N	none
COc1ccccc1CNc1ncc(-c2ccc(F)cc2)n1C	none (no result: DTT redox prof, p97 ATPase inh)
O=C(O)c1cccc2c1C(=O)c1ccc(-c3ccc(F)cc3OCc3ccccc3)cc1S2(=O)=O	LYPLA2 counter 34.7 (no result: DTT redox prof, p97 ATPase inh) | LYPLA2 confirm 29.4
Cc1c(NC(=O)/C=C/c2cn(-c3ccccc3)nc2-c2ccc(F)cc2)c(=O)n(-c2ccccc2)n1C	LYPLA2 counter 31 (no result: DTT redox prof, p97 ATPase inh) | LYPLA2 confirm 30
O=[N+]([O-])c1cccnc1SCc1c(F)cccc1Cl	LYPLA2 counter 32 (no result: DTT redox prof) | LYPLA2 confirm 38
Cc1cccc(N2C(=O)CC(N3CCN(c4cccc(C(F)(F)F)c4)CC3)C2=O)c1 (centres undefined)	LYPLA2 counter 46 | LYPLA2 confirm 40
CCN(CC(=O)Nc1c(F)cccc1F)C(=O)c1cc(-c2cccs2)nn1-c1ccccc1	none (no result: DTT redox prof, p97 ATPase inh)
CCOC(=O)c1c(NC(=O)CN2C(=O)NC(C)(c3ccc(Cl)cc3)C2=O)sc(C(=O)NC)c1C (centres undefined)	LYPLA2 counter 41.4 | LYPLA2 confirm 34.2
Cn1c(C(=O)N2CCN(c3cccc(C(F)(F)F)c3)CC2)cc2sccc21	LYPLA2 counter 26.9 | LYPLA2 confirm inactive
CCOc1ccc(-c2c(=O)n(OCC)c3ccccc3[n+]2[O-])cc1	none (no result: DTT redox prof, p97 ATPase inh)
O=C1CC(N2CCN(c3ccccc3)CC2)C(=O)N1c1cccc(Cl)c1 (centres undefined)	none (no result: DTT redox prof, p97 ATPase inh)
COC(=O)c1ccccc1NC1=C/C(=N\S(=O)(=O)c2cccs2)c2ccccc2C1=O	none
Cc1c(C)c2c(OCC(=O)N3CCC[C@H]3C(=O)O)cc3c(c2oc1=O)CCC(C)(C)O3	none (no result: DTT redox prof, p97 ATPase inh)
O=C(C1CCC(=O)N1Cc1ccccc1Cl)N1CCN(c2cccc(Cl)c2)CC1 (centres undefined)	LYPLA2 counter 34 | LYPLA2 confirm 32
C/C=C/c1ccc(OCC(=O)Nc2cc(S(=O)(=O)N3CCOCC3)ccc2N2CCCC2)c(OC)c1	none (no result: DTT redox prof, p97 ATPase inh)
Cc1ccc(S(=O)(=O)/N=C2\C=C(Nc3cccc(C(=O)O)c3)C(=O)c3ccccc32)c(C)c1	none (no result: DTT redox prof, p97 ATPase inh)
Cn1c(-c2ccc3c(c2)OCO3)cnc1NCc1cccc(O)c1	none
CC(=O)c1ccc(S(=O)(=O)N2CCN(CCOc3ccc(Br)cc3)CC2)cc1	LYPLA2 counter 37.3 (no result: DTT redox prof, p97 ATPase inh) | LYPLA2 confirm 37.0
O=C(O)c1cccc(NC(=S)NC(=O)c2cccc(OCc3ccccc3)c2)c1	LYPLA2 counter 31 (no result: DTT redox prof, p97 ATPase inh) | LYPLA2 confirm 29
Cc1ccc(C)c(S(=O)(=O)N2CCN(C(=O)/C=C/c3ccco3)CC2)c1	none (no result: DTT redox prof, p97 ATPase inh)
Cc1cccc(NC(=O)Cn2nnc3sc4c(c3c2=O)CC(C)(C)OC4)c1	LYPLA2 counter 39 (no result: DTT redox prof) | LYPLA2 confirm 48
O=C(Nc1ccc(N2CCN(C(=O)c3ccco3)CC2)cc1)c1ccc([N+](=O)[O-])cc1Cl	LYPLA2 counter 39.7 (no result: DTT redox prof, p97 ATPase inh) | LYPLA2 confirm 38.0
Cc1onc(-c2ccccc2)c1C(=O)OCc1nnc(-c2ccc([N+](=O)[O-])cc2)o1	LYPLA2 counter 28.2 (no result: DTT redox prof, p97 ATPase inh) | LYPLA2 confirm 28.4
CCCNC(=O)c1ccc(N2CCC3(CC2)CC(c2ccccc2)=NO3)c(N)c1	none (no result: DTT redox prof, p97 ATPase inh)
COc1ccc(C(=O)O/N=C(\C)c2nccs2)cc1	LYPLA2 counter 30.3 | LYPLA2 confirm 29.1
COc1cc2c(cc1OC)CN(C(=O)CN1CCN(S(=O)(=O)c3ccc(C)c(C)c3)CC1)CC2	none (no result: DTT redox prof, p97 ATPase inh)
O=C1CCCC(=O)N1c1ccc(N2CCN(c3ccc([N+](=O)[O-])cc3)CC2)c([N+](=O)[O-])c1	LYPLA2 counter 43 | LYPLA2 confirm 43
CCN(CC)S(=O)(=O)c1ccc(N2CCOCC2)c(NC(=O)CNCCc2ccccc2)c1	LYPLA2 counter 53.0 (no result: DTT redox prof) | LYPLA2 confirm 57.6 | LYPLA2 ABPP inactive
CSc1nc(-c2ccc(Cl)cc2)c(C#N)c(=O)[nH]1	none
Cc1cc(C(=O)NC(C)c2ccccc2)c2cc(F)ccc2n1 (centres undefined)	LYPLA2 counter 28 | LYPLA2 confirm inactive
Cc1ccc(C(=O)N2CC(=O)Nc3ccc(F)cc3C2c2ccc(F)cc2)cc1[N+](=O)[O-] (centres undefined)	LYPLA2 counter 34 | LYPLA2 confirm 30
CCCNC(=O)COc1ccc(-c2nn(C)c(=O)c3ccccc23)cc1	none (no result: DTT redox prof, p97 ATPase inh)
CCOC(=O)C1(CCOc2ccccc2)CCN(Cc2ccc3nonc3c2)CC1	LYPLA2 counter 31 | LYPLA2 confirm 28
Cc1ccc(Nc2nc(N3CCN(C)CC3)nc(N)c2[N+](=O)[O-])cc1C	none
O=C(c1cccc(Br)c1)N1CCN(c2cnn(-c3ccccc3)c(=O)c2Cl)CC1	LYPLA2 counter 28 | LYPLA2 confirm inactive
Cc1cc(=O)oc2cc(Oc3ccc([N+](=O)[O-])cc3C(F)(F)F)ccc12	LYPLA2 counter 44 | LYPLA2 confirm 42
